Test results as given in ChEMBL document CHEMBL2218924, “A broad activity screen in support of a chemogenomic map for kinase signalling research and drug discovery” (Biochem J, 2013).

These compounds were tested against Vascular endothelial growth factor receptor 3 (Homo sapiens) (UniProt P35916). Details: at 10 µM.
Vascular endothelial growth factor receptor 3 (Homo sapiens), sequence (P35916 whole entry): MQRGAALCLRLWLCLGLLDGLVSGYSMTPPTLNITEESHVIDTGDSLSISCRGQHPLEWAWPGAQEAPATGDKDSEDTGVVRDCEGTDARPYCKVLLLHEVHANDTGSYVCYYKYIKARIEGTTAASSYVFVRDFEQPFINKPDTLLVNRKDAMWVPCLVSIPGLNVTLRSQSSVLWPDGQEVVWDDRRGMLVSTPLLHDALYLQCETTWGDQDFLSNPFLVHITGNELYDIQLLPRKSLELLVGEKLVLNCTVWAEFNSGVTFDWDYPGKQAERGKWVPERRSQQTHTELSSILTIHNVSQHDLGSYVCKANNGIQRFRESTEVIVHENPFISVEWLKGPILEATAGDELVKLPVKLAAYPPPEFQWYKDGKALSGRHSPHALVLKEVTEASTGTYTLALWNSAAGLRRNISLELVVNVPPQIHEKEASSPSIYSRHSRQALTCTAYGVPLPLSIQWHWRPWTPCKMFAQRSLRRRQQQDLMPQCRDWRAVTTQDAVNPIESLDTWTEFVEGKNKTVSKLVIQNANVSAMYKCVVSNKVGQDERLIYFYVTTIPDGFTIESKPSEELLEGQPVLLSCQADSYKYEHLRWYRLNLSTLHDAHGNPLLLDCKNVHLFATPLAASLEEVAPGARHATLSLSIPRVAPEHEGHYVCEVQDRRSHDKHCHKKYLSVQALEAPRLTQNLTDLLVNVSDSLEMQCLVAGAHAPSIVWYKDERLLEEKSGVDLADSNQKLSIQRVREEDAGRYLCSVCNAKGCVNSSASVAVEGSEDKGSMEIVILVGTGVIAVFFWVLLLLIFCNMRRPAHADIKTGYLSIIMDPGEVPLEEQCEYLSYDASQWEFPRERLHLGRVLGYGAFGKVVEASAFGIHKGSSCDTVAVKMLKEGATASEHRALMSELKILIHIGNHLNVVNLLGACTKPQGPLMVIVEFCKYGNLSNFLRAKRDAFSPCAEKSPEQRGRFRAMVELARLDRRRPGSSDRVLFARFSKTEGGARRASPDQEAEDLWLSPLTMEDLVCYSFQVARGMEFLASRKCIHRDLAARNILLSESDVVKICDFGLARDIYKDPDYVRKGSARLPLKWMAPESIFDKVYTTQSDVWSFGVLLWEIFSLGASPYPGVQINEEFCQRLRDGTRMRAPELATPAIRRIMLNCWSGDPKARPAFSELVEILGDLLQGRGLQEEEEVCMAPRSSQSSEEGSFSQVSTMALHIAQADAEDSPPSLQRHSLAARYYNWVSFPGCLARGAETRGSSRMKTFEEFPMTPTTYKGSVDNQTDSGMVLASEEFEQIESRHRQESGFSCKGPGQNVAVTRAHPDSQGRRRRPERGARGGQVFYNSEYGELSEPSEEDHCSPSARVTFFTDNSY

Compared with NC(=O)c1ccc(-c2nc(-c3ccc4c(c3)OCCO4)c(-c3ccccn3)[nH]2)cc1, CSc1nc(-c2ccc(F)cc2)c(-c2ccnc(NC(C)c3ccccc3)c2)[nH]1 (stereo not drawn) is higher in residual activity: 46% for the first, 64% for the second.

Going from COc1cc2ncnc(Nc3cccc(Cl)c3)c2cc1OC to COc1ccc(Cl)cc1NC(=O)Nc1cc(C)nc2ccccc12, the residual activity rises from 6% to 93%.

Going from O=C1NC(=O)C(c2cn(CCCn3ccnc3)c3ccccc23)=C1Nc1ccccc1 to COc1ccc2c(c1)c(C1=C(c3c[nH]c4ccccc34)C(=O)NC1=O)cn2CCCN(C)C, the residual activity falls from 9% to 0%.

Going from Fc1ccc(-c2nc3n(c2-c2ccncc2)CCS3)cc1 to O=c1c(-c2ccc(F)cc2)c(-c2ccncc2)[nH]n1-c1ccc(Cl)cc1, the residual activity falls from 43% to 20%.

First: Nc1nccc(-c2c(-c3ccc(F)cc3)ncn2C2CCNCC2)n1
Second: CCCCc1c(-c2ccc(O)cc2)[nH]c2nccnc12
The residual activity of the first is higher: 10% for the first, 2% for the second.

Compared with O=S(=O)(NCCNC/C=C/c1ccc(Br)cc1)c1cccc2cnccc12, O=S(=O)(c1cccc2cnccc12)N1CCCNCC1 is higher in residual activity: 26% for the first, 52% for the second.

Going from O=C1Nc2ccccc2/C1=C\c1c(Cl)[nH]c2ccccc12 to O=c1cc(N2CCOCC2)oc2c(-c3ccccc3)cccc12, the residual activity rises from 8% to 72%.

Compared with NC(=O)c1cccc(-c2cc(Nc3ccc(OC(F)(F)F)cc3)ncn2)c1, NCCNc1ncc(C(N)=O)c(Nc2cccc(C(F)(F)F)c2)n1 is lower in residual activity: 81% for the first, 48% for the second.

Going from COc1ccc(COc2ccc(Cc3cnc(N)nc3N)cc2OC)cc1 to CCOc1nc(NC(=O)Cc2cc(OC)ccc2OC)cc(N)c1C#N, the residual activity falls from 115% to 64%.

Compared with Nc1ncnc2c1cnn2-c1ccccc1, CC(C)(C)n1nc(Cc2cccc3ccccc23)c2c(N)ncnc21 is lower in residual activity: 82% for the first, 5% for the second.

First: CC(C)[C@H](CO)Nc1nc(Nc2cc(N)cc(Cl)c2)c2ncn(C(C)C)c2n1
Second: CC(C)(C)c1nc2c3ccc(F)cc3c3c(=O)[nH]ccc3c2[nH]1
The residual activity of the first is lower: 3% for the first, 16% for the second.

First: CCN1/C(=C/C(C)=O)Sc2ccc(OC)cc21
Second: O=C(c1ccccc1)c1ccc(N2CCOCC2)cc1O
The residual activity of the first is lower: 65% for the first, 85% for the second.

Compared with N#Cc1c(NC(=O)c2cccc3ccccc23)sc2c1CCCC2, O=C(Nc1nc2ccccc2n1CCN1CCOCC1)c1cccc([N+](=O)[O-])c1 is lower in residual activity: 86% for the first, 40% for the second.

Compared with N#C/C(=C1/Nc2ccccc2S1)c1ccnc(NCCc2cccnc2)n1, O=C(Nc1ccc(Cl)cc1)c1ccccc1NCc1ccncc1 is lower in residual activity: 22% for the first, 0% for the second.
